Screens from PubChem.
PAX8 reporter: inhibitors of PAX8 transcriptional activity in RMG-I cells. RMG-I TPO-luciferase reporter, SteadyGlo, 24 h. inhibition, % at 12.6 µM. 360,000 tested, 1.2% active;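 active = mean replicate inhibition at least 60% with every replicate also reaching 60%; inconclusive = only one of the two criteria is met; inactive = mean below 60% and not all replicates reaching 60%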;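 note: luciferase light reporting Pax8 driven TPO promoter activity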
EWS-Fli block: blocks EWS/Fli oncoprotein-driven transcription; A673 NR0B1-luciferase reporter, viability-normalised; inhibition, % at 12.6 µM; 350,000 tested, 0.67% active; AID 651661;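 active = mean inhibition of at least 50% after viability correction, with every replicate also passing that limit; inconclusive = mean reaches 50% but only one of two replicates passes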;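 note: firefly luciferase signal divided by Alamar Blue viability fluorescence both relative to DMSO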
LGR2 antag: inhibitors of bursicon-induced Drosophila LGR2 receptor cAMP signaling; AID 720647; 380,000 tested, 0.35% active; HEK293 LGR2, CRE-luciferase, bursicon-stimulated, 4 h; inhibition, % at 9.99 µM;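 active = drop in luminescence signal, shown as inhibition above about 50% in the replicate tests, limit read from the data, passing the limit was not always enough; inconclusive = probably only some replicates passing the limit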;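 note: agonist challenge used bursicon conditioned medium at about half maximal strength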
TROY signal inh: TROY signaling inhibition; 360,000 tested, 0.98% active; inhibition, % at 10 µM; Q293 LMP1-TROYcd NF-kB luciferase reporter, 4 h;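 active = compounds whose plate-normalised and pattern-corrected inhibition of the luciferase reporter signal at the single screening dose is 50% or more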
TWEAK Fn14 block: blocks TWEAK-Fn14 interaction in a reporter cell assay; TWEAK-stimulated Fn14 reporter cells, luciferase luminescence, 8 h; inhibition, % at 10 µM; 360,000 tested, 2% active; AID 1159606; in the data active = inhibition above about 50%
Large screens that a line does not name were inactive. Sampled rows, rich in hits. Any-hit rate of the full collection: about 2.8%.

Cn1cccc1/C=C1\Cc2ccccc2C1=O	none
O=C(Nc1ccc(Br)c2ccccc12)c1ccc2ccccc2c1O	TROY signal inh 50.8, TWEAK Fn14 block 55.3
O=C(/C=C/c1ccccc1)/C=C/c1ccccc1	TWEAK Fn14 block 90 (no result: EWS-Fli block)
CCOC(=O)CCSc1nc(C)c2cc(C)c(C)cc2n1	TWEAK Fn14 block 81.5 (no result: PAX8 reporter, EWS-Fli block, LGR2 antag, TROY signal inh)
COc1ccc(-n2cnc3scc(-c4ccccc4)c3c2=O)cc1	none
CN1[C@@H]2c3ccc(-c4ccccc4)c(=O)n3C[C@@H]2[C@@H](CO)[C@@H]1C(=O)N1CCc2ccccc2C1	PAX8 reporter 68 (no result: TROY signal inh, TWEAK Fn14 block)
Cn1nnnc1SCc1cccc2ccccc12	none
C=CCOC(=O)c1[nH]c2c(c1C)C(=O)CC(c1cc(OC)c(OC)c(OC)c1)C2 (stereo unspecified)	TWEAK Fn14 block 64 (no result: PAX8 reporter, EWS-Fli block, LGR2 antag)
O=C1N[C@@H](Cc2ccccc2)COC(=O)[C@@H](Cc2ccc(F)cc2)CC/C=C/C[C@@H]1CC(=O)N(CCO)Cc1ccccc1	PAX8 reporter 68
C/C=C/c1ccc([C@H]2[C@H](C#N)N(c3nc(-c4ccccc4)cs3)[C@H]2CO)cc1	none (no result: TROY signal inh, TWEAK Fn14 block)
COc1cccc(NC(=O)N2CC3(C2)[C@@H](c2ccccc2)[C@@H](CO)N3C(=O)C2CC2)c1	none (no result: PAX8 reporter, TROY signal inh, TWEAK Fn14 block)
CCCCCCCCCCCCCCCC[n+]1cccc2ccccc21	PAX8 reporter 109, EWS-Fli block 89, TROY signal inh 54, TWEAK Fn14 block 72
Cc1cccc(N2CCN(C(=O)C3CCN(S(=O)(=O)c4cccc5nsnc45)CC3)CC2C)c1 (stereo unspecified)	TWEAK Fn14 block 56 (no result: EWS-Fli block, LGR2 antag)
CSc1nsc(N/N=C/c2ccc3c(c2)OCO3)c1C#N	none
Cc1cc(C)cc(NC(=O)c2ccc([N+](=O)[O-])o2)c1	PAX8 reporter 75
C[C@H](CO)N1C[C@H](C)[C@@H](CN(C)S(=O)(=O)c2ccc(C#N)cc2)OCc2ccccc2-c2c(n(C)c3ccccc23)C1=O	none (no result: PAX8 reporter, TROY signal inh, TWEAK Fn14 block)
CN(C)C(=O)[C@H]1[C@H](CO)[C@H]2Cn3c(ccc(-c4ccccc4F)c3=O)[C@@H]1N2C(=O)c1cccnc1	none (no result: TROY signal inh, TWEAK Fn14 block)
O=C(NC1CCC1)[C@@H]1[C@@H](CO)[C@@H]2Cn3c(ccc(-c4ccccc4)c3=O)[C@H]1N2Cc1cocn1	none (no result: TROY signal inh, TWEAK Fn14 block)
O=C(N[C@@H]1CC[C@H](CC(=O)N2CCc3ccccc3C2)O[C@H]1CO)C1CCC1	none (no result: TROY signal inh, TWEAK Fn14 block)
CCC(=O)Nc1cccc(C(=O)/C=C/c2ccc(F)cc2)c1	PAX8 reporter inconclusive, TWEAK Fn14 block 72
Cc1cc(Cl)c(S(=O)(=O)Nc2ccc3c(c2)OCCO3)cc1OCC(=O)NC1CCCCC1	TROY signal inh 59, TWEAK Fn14 block 56 (no result: EWS-Fli block, LGR2 antag)
Cc1nc2nc(C)n(CCN3CCOCC3)c(=O)c2c(-c2cccc([N+](=O)[O-])c2)c1C(=O)CCCCCCCCCCN1CCC(c2ccccc2)(c2ccccc2)CC1	EWS-Fli block inconclusive, TWEAK Fn14 block 95.6
Cc1nc2ccc(F)cc2cc1C(=O)Nc1ccc(Cl)c(Cl)c1	TWEAK Fn14 block 51
COc1ccc(CN(C)C[C@@H]2OCCCC[C@H](C)Oc3ccc(NC(=O)Nc4ccccc4)cc3C(=O)N([C@H](C)CO)C[C@H]2C)cc1	none (no result: TROY signal inh, TWEAK Fn14 block)
O=C(NNC(=O)C12CC3CC(CC(C3)C1)C2)c1ccccc1F	PAX8 reporter 80.7
O=c1[nH]c(-c2ccccn2)nc2sc(-c3ccccc3)cc12	PAX8 reporter 89, TWEAK Fn14 block 100
COc1ccccc1C#Cc1ccc([C@@H]2[C@H]3CN(CCC(F)(F)F)CCCCN3[C@H]2CO)cc1	none (no result: TROY signal inh, TWEAK Fn14 block)
CNC[C@@H]1Oc2c(NC(=O)NC(C)C)cccc2C(=O)N([C@H](C)CO)C[C@@H]1C	none (no result: PAX8 reporter, TROY signal inh, TWEAK Fn14 block)
COc1ccc(NC(=O)N(C)C[C@H]2Oc3ccc(NC(=O)Cn4cnnn4)cc3CC(=O)N([C@@H](C)CO)C[C@H]2C)cc1	none (no result: TROY signal inh, TWEAK Fn14 block)
C[C@@H]1CCCCO[C@H](CN(C)C(=O)C2CCCCC2)[C@@H](C)CN([C@@H](C)CO)C(=O)c2cc(NS(C)(=O)=O)ccc2O1	none (no result: TROY signal inh, TWEAK Fn14 block)
CC(=O)Nc1ccc(NC2=CC(=O)c3ccccc3C2=O)cc1	none
O=C(Nc1cccc(O)c1)c1cc(-c2ccccc2Cl)on1	EWS-Fli block inconclusive, TROY signal inh 51, TWEAK Fn14 block 77
c1ccc2c(c1)c1ccccc1n2CN1CCOCC1	TWEAK Fn14 block 75 (no result: PAX8 reporter, EWS-Fli block, LGR2 antag, TROY signal inh)
Cn1c(-c2ccccc2)c(C=O)c2ccccc21	none
Cc1cccc(N2CCN(CC(=O)Nc3ccc(S(=O)(=O)N4CCOCC4)cc3)CC2)c1C	none
O=C(C[C@H]1CC[C@@H]2[C@H](COC[C@@H](O)CN2C(=O)Cc2ccccc2)O1)NC1Cc2ccccc2C1	none (no result: TROY signal inh, TWEAK Fn14 block)
O=C(CSc1ccc(-c2ccc(Cl)cc2)nn1)Nc1ccc2c(c1)OCCO2	TROY signal inh 62
C[C@@H]1CN([C@H](C)CO)C(=O)c2cc(NC(=O)Cc3ccccc3)ccc2O[C@@H](C)CCCCO[C@H]1CN(C)Cc1ccc(C(F)(F)F)cc1	PAX8 reporter 80 (no result: TROY signal inh, TWEAK Fn14 block)
C[C@@H]1CN([C@@H](C)CO)C(=O)c2cc(NC(=O)Nc3ccc4c(c3)OCO4)ccc2O[C@@H](C)CCCCO[C@H]1CN(C)Cc1ccc(C(F)(F)F)cc1	PAX8 reporter 61 (no result: TROY signal inh, TWEAK Fn14 block)
Cc1ccc(C)c(NS(=O)(=O)c2ccc(-c3cnc(C4CC4)o3)cc2)c1	PAX8 reporter 85 (no result: EWS-Fli block)
Cc1sc2ncnc(N3CCC(C(=O)Nc4ccc(Br)cc4Br)CC3)c2c1C	TROY signal inh 56.0
COCC#Cc1ccc(CC[C@H]2O[C@H]3CC[C@H](CO)O[C@H]3C[C@@H]2n2cc(C3CC3)nn2)cc1	none (no result: PAX8 reporter, LGR2 antag, TROY signal inh, TWEAK Fn14 block)
CCCOc1ccccc1N/C(=N/c1nc(C)cc(C)n1)NC(=O)COc1ccc(OC)cc1	TWEAK Fn14 block 53 (no result: PAX8 reporter, EWS-Fli block, LGR2 antag)
C[C@@H]1CN([C@H](C)CO)C(=O)Cc2cc(NC(=O)NC3CCCCC3)ccc2O[C@@H]1CN(C)Cc1ccccc1	none (no result: TROY signal inh, TWEAK Fn14 block)
COc1ccc(NC(=O)c2cc(-c3ccccc3Cl)on2)cc1OC	none
C[C@@H]1CN([C@@H](C)CO)C(=O)c2cc(NC(=O)Cc3ccccc3)ccc2O[C@@H](C)CCCCO[C@@H]1CN(C)Cc1ccc(C(F)(F)F)cc1	PAX8 reporter 97 (no result: TROY signal inh, TWEAK Fn14 block)
CC(C)CC#Cc1ccc2c(c1)O[C@H](CN(C)C(=O)CN(C)C)[C@H](C)CN([C@@H](C)CO)S2(=O)=O	none (no result: PAX8 reporter, TROY signal inh, TWEAK Fn14 block)
COc1ccc2c3c([nH]c2c1)[C@@H](CO)N(Cc1cccnc1)CC31CN(C(=O)c2cccnc2)C1	none (no result: PAX8 reporter, TROY signal inh, TWEAK Fn14 block)
CCOC(=O)COc1ccccc1/C=C\[N+](=O)[O-]	TROY signal inh 86.6, TWEAK Fn14 block 103.7 (no result: PAX8 reporter, EWS-Fli block, LGR2 antag)
O=C(Nc1nc(-c2ccccn2)cs1)c1ccc([N+](=O)[O-])o1	PAX8 reporter 80
